Data reported in the supplement of paper PMC12669032.
Where “and” joins values, the source holds several entries; their conditions need not be identical. Equal values may be shown once.

Tests used:
Assay in all cases: growth AUC relative to DMSO control (median of replicates) (fraction); higher = more growth (less inhibition), active = hit call of the paper
Settings in all cases: 20 µM; 24 h;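 active = AUC reduced over 20% with Padj below 0.05 in at least 2 of 3 replicates; inactive = otherwise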
Akkermansia muciniphila = system: Akkermansia muciniphila
In short: (§1)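 Gut bacterial monocultures were grown anaerobically at 37 °C in mGAM, starting at OD600 0.05, with 20 µM compound (1% DMSO) in round-bottom 96-well plates under pierced gas-permeable seals. OD600 was read hourly for 24 h. Area under the growth curve (minimum OD set to 0) was normalised to the plate median of DMSO controls, or to row and column medians on the industrial chemical plate. The value is the median of three biological replicates grown on separate days.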

Bacteroides caccae = system: Bacteroides caccae
In short: as §1

Bacteroides clarus = system: Bacteroides clarus
In short: as §1

Bacteroides dorei = system: Bacteroides dorei
In short: as §1

Bacteroides stercoris = system: Bacteroides stercoris
In short: as §1

[1] = system: Bacteroides thetaiotaomicron
In short: as §1

Bacteroides uniformis = system: Bacteroides uniformis
In short: as §1

[2] = system: Bifidobacterium longum subsp. longum
In short: as §1

Clostridium difficile = system: Clostridium difficile
In short: as §1

Collinsella aerofaciens = system: Collinsella aerofaciens
In short: as §1

Measured: growth AUC

COC(=O)c1ccccc1S(=O)(=O)NC(=O)Nc1nc(C)nc(OC)n1
inactive: Akkermansia muciniphila 1.1 | Bacteroides caccae 1.02 | Bacteroides clarus 0.982 | Bacteroides dorei 1.01 | Bacteroides stercoris 0.849 | [1] 0.995 | Bacteroides uniformis 1.03 | [2] 1 | Clostridium difficile 1.01 | Collinsella aerofaciens 0.957

CCCCOCN(C(=O)CCl)c1c(CC)cccc1CC
inactive: Akkermansia muciniphila 1.07 | Bacteroides caccae 0.909 | Bacteroides clarus 0.955 | Bacteroides dorei 0.944 | Bacteroides stercoris 1.25 | [1] 0.923 | Bacteroides uniformis 0.954 | [2] 0.996 | Clostridium difficile 0.979 | Collinsella aerofaciens 0.928

CNC(=S)S
inactive: Akkermansia muciniphila 1.07 | Bacteroides caccae 1.01 | Bacteroides clarus 1.04 | Bacteroides dorei 0.996 | Bacteroides stercoris 1.08 | [1] 1.02 | Bacteroides uniformis 1 | [2] 1.37 | Clostridium difficile 0.999 | Collinsella aerofaciens 0.996

Cc1cc(C2CC2)nc(Nc2ccccc2)n1
inactive: Akkermansia muciniphila 0.934 | Bacteroides caccae 0.979 | Bacteroides clarus 0.939 | Bacteroides dorei 0.916 | Bacteroides stercoris 0.756 | [1] 0.903 | Bacteroides uniformis 0.981 | [2] 1.04 | Clostridium difficile 0.959 | Collinsella aerofaciens 0.953

CS(=O)(=O)c1ccc(C(=O)C2C(=O)CCCC2=O)c(Cl)c1
inactive: Akkermansia muciniphila 0.92 | Bacteroides caccae 1.01 | Bacteroides clarus 1.01 | Bacteroides dorei 1.01 | Bacteroides stercoris 1.04 | [1] 1.01 | Bacteroides uniformis 1 | [2] 0.967 | Clostridium difficile 1.11 | Collinsella aerofaciens 1.05

CCOP(=S)(OCC)Oc1cc(Cl)c(SC)cc1Cl
inactive: Akkermansia muciniphila 1.01 | Bacteroides caccae 0.997 | Bacteroides clarus 0.979 | Bacteroides dorei 0.999 | Bacteroides stercoris 1.11 | [1] 0.992 | Bacteroides uniformis 0.989 | [2] 0.981 | Clostridium difficile 1.05 | Collinsella aerofaciens 1.01

Clc1cccc(Cl)c1Cl
inactive: Akkermansia muciniphila 0.898 | Bacteroides caccae 1.04 | Bacteroides clarus 0.992 | Bacteroides dorei 0.997 | Bacteroides stercoris 0.945 | [1] 1.02 | Bacteroides uniformis 1.01 | [2] 1.04 | Clostridium difficile 0.996 | Collinsella aerofaciens 0.973

O=C1C[C@@H]2OCC=C3CN4CC[C@]56c7ccccc7N1[C@H]5[C@H]2[C@H]3C[C@H]46
inactive: Akkermansia muciniphila 0.985 | Bacteroides caccae 0.968 | Bacteroides clarus 0.998 | Bacteroides dorei 0.93 | Bacteroides stercoris 0.898 | [1] 0.964 | Bacteroides uniformis 1.01 | [2] 1.09 | Clostridium difficile 0.972 | Collinsella aerofaciens 0.942

C#CCC1=C(C)C(OC(=O)C2C(C=C(C)C)C2(C)C)CC1=O (stereo unspecified)
inactive: Akkermansia muciniphila 1.05 | Bacteroides caccae 0.892 | Bacteroides clarus 1.04 | Bacteroides dorei 0.964 | Bacteroides stercoris 1.01 | [1] 1.01 | Bacteroides uniformis 0.932 | [2] 1.02 | Clostridium difficile 0.969 | Collinsella aerofaciens 0.985

ClC1=C(Cl)[C@]2(Cl)[C@@H]3[C@@H]4C[C@@H]([C@H]5O[C@@H]45)[C@@H]3[C@@]1(Cl)C2(Cl)Cl
inactive: Akkermansia muciniphila 0.945 | Bacteroides caccae 0.98 | Bacteroides clarus 1.01 | Bacteroides dorei 1 | Bacteroides stercoris 0.947 | [1] 0.967 | Bacteroides uniformis 0.979 | [2] 1.02 | Clostridium difficile 0.973 | Collinsella aerofaciens 0.989

Nc1ccc(Cl)cc1Cl
inactive: Akkermansia muciniphila 1.06 | Bacteroides caccae 1 | Bacteroides clarus 1.01 | Bacteroides dorei 1.02 | Bacteroides stercoris 0.97 | [1] 1.03 | Bacteroides uniformis 0.993 | [2] 1.04 | Clostridium difficile 1.03 | Collinsella aerofaciens 1.04

CCc1cccc(C)c1N(C(=O)CCl)C(C)COC (stereo unspecified)
inactive: Akkermansia muciniphila 1.03 | Bacteroides caccae 0.884 | Bacteroides clarus 1.01 | Bacteroides dorei 0.995 | Bacteroides stercoris 1.26 | [1] 1 | Bacteroides uniformis 0.935 | [2] 1.07 | Clostridium difficile 0.979 | Collinsella aerofaciens 1.02

N#Cc1nn(-c2c(Cl)cc(C(F)(F)F)cc2Cl)c(N)c1SC(F)(F)F
inactive: Akkermansia muciniphila 1.01 | Bacteroides caccae 0.941 | Bacteroides clarus 0.858 | Bacteroides dorei 0.899 | Bacteroides stercoris 1.14 | [1] 0.953 | Bacteroides uniformis 0.928 | [2] 1.09 | Clostridium difficile 0.909 | Collinsella aerofaciens 0.942

CC(Oc1ccc(Oc2ccc(C(F)(F)F)cn2)cc1)C(=O)O (stereo unspecified)
inactive: Akkermansia muciniphila 1.17 | Bacteroides caccae 0.992 | Bacteroides clarus 1.02 | Bacteroides dorei 0.943 | Bacteroides stercoris 1.04 | [1] 1.01 | Bacteroides uniformis 0.899 | [2] 1.05 | Clostridium difficile 0.917 | Collinsella aerofaciens 0.941

CN1CSC(=S)N(C)C1
inactive: Akkermansia muciniphila 1.02 | Bacteroides caccae 1.01 | Bacteroides clarus 0.939 | Bacteroides dorei 1.03 | Bacteroides stercoris 0.942 | [1] 0.976 | Bacteroides uniformis 1.05 | [2] 1.01 | Clostridium difficile 0.976 | Collinsella aerofaciens 1.07

CCCSP(=S)(OCC)Oc1ccc(Cl)cc1Cl (stereo unspecified)
inactive: Akkermansia muciniphila 1.06 | Bacteroides caccae 0.796 | Bacteroides clarus 1.05 | Bacteroides dorei 0.98 | Bacteroides stercoris 1.41 | [1] 0.961 | Bacteroides uniformis 1.01 | [2] 1.07 | Clostridium difficile 1.05 | Collinsella aerofaciens 0.965

CCN(C(=O)n1nnn(-c2ccccc2Cl)c1=O)C1CCCCC1
inactive: Akkermansia muciniphila 0.87 | Bacteroides caccae 0.84 | [2] 0.988 | Clostridium difficile 0.992 | Collinsella aerofaciens 0.925
active: Bacteroides clarus 0.508 | Bacteroides dorei 0.513 | Bacteroides stercoris 0.118 | [1] 0.107 | Bacteroides uniformis 0.0622

COP(=S)(NC(C)C)Oc1ccc(C)cc1[N+](=O)[O-] (stereo unspecified)
inactive: Akkermansia muciniphila 0.926 | Bacteroides caccae 0.974 | Bacteroides clarus 0.977 | Bacteroides dorei 0.982 | Bacteroides stercoris 1.09 | [1] 0.964 | Bacteroides uniformis 0.956 | [2] 1.04 | Clostridium difficile 1.08 | Collinsella aerofaciens 1.05

COC(=O)c1cc(Oc2ccc(Cl)cc2Cl)ccc1[N+](=O)[O-]
inactive: Akkermansia muciniphila 1.02 | Bacteroides caccae 0.953 | Bacteroides dorei 0.973 | [1] 0.968 | Bacteroides uniformis 0.814 | [2] 1.02 | Clostridium difficile 0.905 | Collinsella aerofaciens 0.901
active: Bacteroides clarus 0.793 | Bacteroides stercoris 0.436

O=c1ccc(=O)[nH][nH]1
inactive: Akkermansia muciniphila 1.2 | Bacteroides caccae 0.973 | Bacteroides clarus 1.01 | Bacteroides dorei 0.989 | Bacteroides stercoris 0.951 | [1] 1 | Bacteroides uniformis 1.05 | [2] 1.62 | Clostridium difficile 0.954 | Collinsella aerofaciens 0.92

ClC1C(Cl)C(Cl)C(Cl)C(Cl)C1Cl (stereo unspecified)
inactive: Collinsella aerofaciens 1.02 and 1.01 and 1.03

COC(=O)NC(=S)Nc1ccccc1NC(=S)NC(=O)OC
inactive: Akkermansia muciniphila 1.04 | Bacteroides caccae 0.99 | Bacteroides clarus 0.985 | Bacteroides dorei 1.01 | Bacteroides stercoris 1.12 | [1] 0.981 | Bacteroides uniformis 0.988 | [2] 0.958 | Clostridium difficile 0.951 | Collinsella aerofaciens 1.01

O=P(OC(CCl)CCl)(OC(CCl)CCl)OC(CCl)CCl
inactive: Akkermansia muciniphila 1.09 | Bacteroides caccae 0.845 | Bacteroides clarus 0.999 | Bacteroides dorei 0.87 | Bacteroides stercoris 1.3 | [1] 0.947 | Bacteroides uniformis 0.868 | [2] 1.05 | Clostridium difficile 0.9 | Collinsella aerofaciens 0.948

Cc1cccc2sc3nncn3c12
inactive: Akkermansia muciniphila 0.892 | Bacteroides caccae 0.989 | Bacteroides clarus 0.965 | Bacteroides dorei 1.04 | Bacteroides stercoris 1.03 | [1] 0.993 | Bacteroides uniformis 1.01 | [2] 0.964 | Clostridium difficile 0.973 | Collinsella aerofaciens 1.07

CC(C)C(C(=O)OC(C#N)c1cccc(Oc2ccccc2)c1)c1ccc(Cl)cc1 (stereo unspecified)
inactive: Akkermansia muciniphila 0.88 | Bacteroides caccae 0.977 | Bacteroides clarus 1 | Bacteroides dorei 0.935 | Bacteroides stercoris 1.1 | [1] 1.02 | Bacteroides uniformis 0.986 | [2] 0.765 | Clostridium difficile 1.01 | Collinsella aerofaciens 0.903

COC(=O)NS(=O)(=O)c1ccc(N)cc1
inactive: Akkermansia muciniphila 1 | Bacteroides caccae 0.901 | Bacteroides clarus 0.995 | Bacteroides dorei 0.916 | Bacteroides stercoris 0.959 | [1] 0.948 | Bacteroides uniformis 0.867 | [2] 1.03 | Clostridium difficile 0.913 | Collinsella aerofaciens 0.876

COC(=O)NCc1cc(/C(C)=N/OCc2cccc(C)n2)ccc1Cl
inactive: Akkermansia muciniphila 1.06 | Bacteroides caccae 0.965 | Bacteroides clarus 0.947 | Bacteroides dorei 0.946 | Bacteroides stercoris 0.972 | [1] 0.944 | Bacteroides uniformis 0.808 | [2] 0.981 | Clostridium difficile 0.956 | Collinsella aerofaciens 1.01

CC(C)N(C(=O)SCC(Cl)=C(Cl)Cl)C(C)C
inactive: Akkermansia muciniphila 1.26 | Bacteroides caccae 1 | Bacteroides clarus 1.02 | Bacteroides dorei 0.955 | Bacteroides stercoris 0.955 | [1] 0.999 | Bacteroides uniformis 0.989 | [2] 1.01 | Clostridium difficile 0.994 | Collinsella aerofaciens 0.953

O=c1oc2ccccc2c(O)c1C(CC(O)c1ccc(-c2ccc(Br)cc2)cc1)c1ccccc1 (stereo unspecified)
active: Bacteroides caccae 0.438 | Bacteroides clarus 0.279 | Bacteroides dorei 0.563 | Bacteroides stercoris 0.00869 | [1] 0.733 | Bacteroides uniformis 0.703 | [2] 0.747 | Clostridium difficile 0.327
inactive: Akkermansia muciniphila 1 | Collinsella aerofaciens 0.941

CC(Oc1ccc(Oc2ncc(C(F)(F)F)cc2Cl)cc1)C(=O)O (stereo unspecified)
inactive: Akkermansia muciniphila 1.02 | Bacteroides caccae 0.974 | Bacteroides clarus 0.957 | Bacteroides dorei 0.954 | Bacteroides stercoris 0.979 | [1] 0.975 | Bacteroides uniformis 0.943 | [2] 0.93 | Clostridium difficile 1.01 | Collinsella aerofaciens 0.967
